# Measurements from PubChem BioAssay (EPA / NIEHS).
# The source made the active and inactive calls. How the source made its calls: active means hit-call score of the fitted dose curve at least 0.9, where 1 is the maximum; inactive means score below 0.9.
# Read-out: Cytochrome P450 (CYP24A1_1), CYP24A1 (gene 1591)
# Test: LTEA_HepaRG_CYP24A1_1: Life Technologies and Expression Analysis (LTEA) Assay for Cytochrome P450 (CYP24A1_1) using HepaRG (AID 2283671)
# Conditions: mRNA level, 48 h; actives raise or lower the signal
# Protocol: LTEA_HepaRG is a cell based, multiplexed-readout assay that uses HepaRG, a human liver cell line, with measurements taken at 48 hours after chemical dosing on a 96-well plate.LTEA_HepaRG_CYP24A1_1 is one of 102 assay component(s) measured in the LTEA HepaRG cell culture assay. It is a marker of NR mediated metabolism.Data from the assay component LTEA_HepaRG_CYP24A1_1 was analyzed into 1 endpoint. This assay endpoint, LTEA_HepaRG_CYP24A1_1, was analyzed with bidirectional fitting relative to DMSO as the negative control and baseline of activity. Using a type of inducible reporter, measures of mRNA induction for gain or loss-of-signal activity can be used to understand regulation of transcription factor activity. To generalize the intended target to other relatable targets, this assay endpoint is annotated to the cyp intended target family, where the subfamily is xenobiotic metabolism.
# A total of 1060 chemcials from the ToxCast library were tested in eight-point concentration-response experiments. Cell culture and cytotoxicity assays were conducted at Thermo Fisher Scientific's Custom Services facility (Madison, WI). A single lot of human HepaRG cells (Thermo Fisher Scientific, Frederick, MD) was used for the cell culture experiments. 96-well format collagen type I coated plates of human HepaRG cells were prepared using established methods. Briefly, cryopreserved HepaRG cells were thawed, plated at a density of approximately 100,000 cells/well in HepaRG Thaw, Plate, and General Purpose media (HPRG770, Thermo Fisher Scientific), and incubated for 48 hours. 0.5% DMSO was selected as vehicle control to balance the requisite need of DMSO in HepaRG cultures to maintain differentiation (for example, baseline metabolism, proportions of hepatocytes vs. cholangiocytes), while enabling further hepatic receptor pathway activation (for example, PXR and CAR) in response to chemical exposure. 48 hours after plating, the culture medium was replaced with HepaRG Serum-Free Incudtion Media. Cells were exposed to each test chemical in duplicate and maintained in CO2 incubators for another 48 hours. Chemical plates were thawed to room temperature and 200x concentrations of treatment groups were prepared. 8-point conentration-reponse curves were made with the highest exposure at 100 uM, followed by half-log dilutions, all in 0.5% DMSO. Each test plate contained variouse controls, induction positive controls (1mM phenobarbital), cytotoxicity positive controls ([…] aflatoxin B1), vehicle controls (0.5% DMSO), and total lysis controls (0.5% DMSO). Cell morphology images were taken using an Essen IncuCyte FLR automated microscope, with six 96-well plates imaged in about 24 minutes. Images were captured and exported and JPEG files. Spent culture media was transfered to black-well plates for the LDH assay, and remaining media was sorted at -80 C for later use. Cells were treated with RLT buffer and frozen until shipped for gene expression analysis. Total RNA was isolated from the cell suspension in 75 uL of Buffer RLT (Qiagen, Germantown, MD 20874) by Quintiles/Expression Analysis (Durham, NC) using a custom isolation procedure. Total RNA from each plate well was transferred to a preamplification plate. Fluidigm's 96.96 Dynamic ArrayTM (Fluidigm, Amsterdam, the Netherlands) technology was used for gene expression analyses by quantitative reverse transcription polymerase chain reaction (qRT-PCR, performed by Quintiles/Expression Analysis, Durham, NC)89. Standard TaqManTM Assays (Applied Biosystems/ThermoFisher Scientific, Foster City, CA) were used to assess the expression of 93 genes selected based on their selectivity and sensitivity to important hepatic receptors known to be modulated by environmental chemicals; importance in human hepatocyte functionality; and hepatotoxicity. […]
Structure (SMILES),outcome,AC50
CN(C)C(=O)Nc1ccc(Cl)cc1,inactive,
Nc1ccc(Cl)cc1N,,30.8 µM (active)
ClC1=C(Cl)C2(Cl)C3C(Cl)C=CC3C1(Cl)C2(Cl)Cl (stereo not given),inactive,
Cc1ccc([N+](=O)[O-])cc1,inactive,
O=[N+]([O-])C(Br)(CO)CO,inactive,
CCN(CC)CCO,inactive,
C1=Cc2cccc3cccc1c23,inactive,
CO[C@@H]1[C@H](OC(=O)NC(=O)CCl)CC[C@]2(CO2)[C@H]1[C@@]1(C)O[C@@H]1CC=C(C)C,inactive,
CC(C)COC(=O)c1ccccc1C(=O)OCC(C)C,inactive,
C[C@]12C=CC3=C4CCC(=O)C=C4CC[C@H]3[C@@H]1CC[C@@H]2O,inactive,
